# Assay results as given in article PMC12431657, “Discovery and mechanistic insights of dibenzoylmethane as a broad spectrum inhibitor of coronavirus” (PLOS Pathogens, 2025).
# Read-outs that look alike come from different tables or passages of the source. The whole screen tested about 3,300 compounds, of which about 95 (3%) showed an effect of 50% or more. Only a selection was taken, and strong results are over-represented in it overall. Peptide text beside a SMILES is read from it.
# Test system: HCoV-229E
# Parameters: species or system Huh-7; HTS, protection from HCoV-229E induced cell death, luminescent cell viability (CellCounting-Lite 2.0), inhibition rate
# Conditions: 24 h post infection, 1 h compound pre-incubation, 10 µM, inhibitor
smiles,measurement,setting,value
COC(=O)/C=C/c1ccc(O)cc1 [Methyl p-coumarate],229E Inhibition rate,"229E Inhibition rate, 24 h",15.5%
COC(=O)C1=CO[C@@H](O[C@@H]2O[C@H](CO)[C@@H](O)[C@H](O)[C@H]2O)[C@H]2[C@@H]1C=C[C@@]2(O)CO [Gardenoside],229E Inhibition rate,,10.6%
"CCCCCCCCCCCCCCCC(=O)OC[C@H](CO)OC(=O)CCCCCCCCCCCCCCC [1,2-Dipalmitoyl-sn-glycerol]",229E Inhibition rate,,6%
COC(=O)C1=CO[C@@H](O[C@@H]2O[C@H](CO)[C@@H](O)[C@H](O)[C@H]2O)[C@@H]2[C@@H](C)CC(=O)[C@]12O [Hastatoside],229E Inhibition rate,,0%
C[C@H](CC(=O)O)[C@H]1CC[C@H]2[C@@H]3[C@H](O)C[C@@H]4C[C@H](O)CC[C@]4(C)[C@H]3C[C@H](O)[C@]12C [Norcholic acid],229E Inhibition rate,,0%
Cc1cccc(CC(=O)O)c1 [m-Tolylacetic acid],229E Inhibition rate,,18.9%
O=C1O[C@H]([C@@H](O)CO)C(O)=C1O [L-Ascorbic acid],229E Inhibition rate,"229E Inhibition rate, 24 h",17.7%
OC[C@H]1O[C@H](OC[C@H]2O[C@H](O[C@]3(CO)O[C@H](CO)[C@@H](O)[C@@H]3O)[C@H](O)[C@@H](O)[C@@H]2O)[C@H](O)[C@@H](O)[C@H]1O [Raffinose],229E Inhibition rate,,52.1%
OC[C@H]1O[C@@](CO)(O[C@H]2O[C@H](CO[C@@H]3O[C@H](CO)[C@@H](O)[C@H](O)[C@H]3O)[C@@H](O)[C@H](O)[C@H]2O)[C@@H](O)[C@@H]1O [Gentianose],229E Inhibition rate,,0%
OC[C@H]1O[C@H](OC[C@H]2O[C@H](OC[C@H]3O[C@H](O[C@]4(CO)O[C@H](CO)[C@@H](O)[C@@H]4O)[C@H](O)[C@@H](O)[C@@H]3O)[C@H](O)[C@@H](O)[C@H]2O)[C@H](O)[C@@H](O)[C@H]1O [Stachyose (tetrahydrate)],229E Inhibition rate,,43.8%
C=C(C)[C@@H]1CC[C@]2(C(=O)O[C@@H]3O[C@H](CO[C@@H]4O[C@H](CO)[C@@H](O[C@@H]5O[C@@H](C)[C@H](O)[C@@H](O)[C@H]5O)[C@H](O)[C@H]4O)[C@@H](O)[C@H](O)[C@H]3O)CC[C@]3(C)[C@H](CC[C@@H]4[C@@]5(C)CC[C@H](O[C@@H]6OC[C@H](O)[C@H](O)[C@H]6O[C@@H]6O[C@@H](C)[C@H](O)[C@@H](O)[C@H]6O)[C@@](C)(CO)[C@@H]5CC[C@]43C)[C@@H]12 [Pulchinenoside C],229E Inhibition rate,,12.2%
C=C1C(=O)O[C@@H]2C[C@@]3(C)CCCC(=C)[C@@H]3C[C@H]12 [Isoalantolactone],229E Inhibition rate,,20.6%
C[C@@H]1C[C@H]2OC(=O)[C@@]3(C)CCC[C@@](C)([C@@H]23)[C@@]1(O)CCc1ccoc1 [Marrubiin],229E Inhibition rate,,59.8%
CC1=C2C(=O)O[C@@H](c3ccoc3)[C@]2(C)CCC1 [Fraxinellone],229E Inhibition rate,,13.5%
"C[C@@H](O)[C@@H](C)O [2,3-Butanediol]",229E Inhibition rate,"229E Inhibition rate, 24 h",20.3%
O=C(CCCCCCCCc1ccc(O)c(O)c1)c1c(O)cccc1O [Malabaricone C],229E Inhibition rate,,42.8%
CC(C)=CCc1c(O)cc(O)c2c(=O)c(-c3ccc(O)cc3)coc12 [Lupiwighteone],229E Inhibition rate,,63.8%
CC(C)=CCc1cc(-c2coc3cc(O)cc(O)c3c2=O)cc(O)c1O [Glycyrrhisoflavone],229E Inhibition rate,,62.7%
CC(C)=CCc1c(O)cc(O)c2c(=O)cc(-c3ccc(O)cc3)oc12 [Licoflavone C],229E Inhibition rate,,28.1%
O=c1c(-c2ccc(O)cc2)coc2cc(O)cc(O)c12 [Genistein],229E Inhibition rate,,17.6%
CC(C)=CCc1c(O)ccc(-c2coc3cc(O)cc(O)c3c2=O)c1O [Licoisoflavone A],229E Inhibition rate,,0%
CC(C)=CCc1c(-c2ccc(O)cc2O)oc2c(CC=C(C)C)c(O)cc(O)c2c1=O [Mulberrin],229E Inhibition rate,,20.6%
COc1cc2c(cc1OC)-c1cc3ccc4c(c3c(=O)n1CC2)OCO4 [8-Oxoepiberberine],229E Inhibition rate,,17.9%
O=C(O)C1CCCCN1O (centres unmarked) [N-Hydroxypipecolic acid],229E Inhibition rate,,19%
COC(=O)[C@@]1(C)CC[C@]2(C(=O)O)CC[C@]3(C)C(=CC[C@@H]4[C@@]5(C)C[C@H](O)[C@H](O)[C@@](C)(CO)[C@@H]5CC[C@]43C)[C@@H]2C1 [Phytolaccagenin],229E Inhibition rate,,22.3%
CC(C)[C@H](NC(=O)[C@H](CC(=O)O)NC(=O)[C@H](CCCCN)NC(=O)[C@@H](N)CCCN=C(N)N)C(=O)N[C@@H](Cc1ccc(O)cc1)C(=O)O [Thymopentin] (H-RKDVY-OH),229E Inhibition rate,"229E Inhibition rate, 24 h",21.6%
CSCC[C@H](NC(=O)[C@H](CC(C)C)NC(=O)CNC(=O)[C@H](Cc1ccccc1)NC(=O)[C@H](Cc1ccccc1)NC(=O)[C@H](CCC(N)=O)NC(=O)[C@H](CCC(N)=O)NC(=O)[C@@H]1CCCN1C(=O)[C@H](CCCCN)NC(=O)[C@@H]1CCCN1C(=O)[C@@H](N)CCCN=C(N)N)C(N)=O [Substance P],229E Inhibition rate,,0%
CC[C@H](C)[C@H](N)C(=O)N[C@@H](C)C(=O)N[C@@H](CCCN=C(N)N)C(=O)N[C@@H](CCCN=C(N)N)C(=O)N[C@@H](Cc1cnc[nH]1)C(=O)N1CCC[C@H]1C(=O)N[C@@H](Cc1ccc(O)cc1)C(=O)N[C@@H](Cc1ccccc1)C(=O)N[C@@H](CC(C)C)C(=O)O [Kinetensin] (H-IARRHPYFL-OH),229E Inhibition rate,,56.1%
N[C@H](CC(=O)O)C(=O)O [(-)-Aspartic acid],229E Inhibition rate,,9.6%
Cc1c(N)nc([C@H](CC(N)=O)NC[C@H](N)C(N)=O)nc1C(=O)N[C@H](C(=O)N[C@H](C)[C@@H](O)[C@H](C)C(=O)N[C@H](C(=O)NCCc1nc(-c2nc(C(=O)NCCC[S+](C)C)cs2)cs1)[C@@H](C)O)[C@@H](O[C@@H]1O[C@@H](CO)[C@@H](O)[C@H](O)[C@@H]1O[C@H]1O[C@H](CO)[C@@H](O)[C@H](OC(N)=O)[C@@H]1O)c1cnc[nH]1 [Bleomycin (sulfate)],229E Inhibition rate,,12.9%
CC(C)=CCC[C@H](C)CC=O [(S)-(-)-Citronellal],229E Inhibition rate,,6.7%
C[C@@H]1CC[C@@]2(OC1)O[C@H]1C[C@H]3[C@@H]4CC=C5C[C@@H](O)C[C@@H](O[C@@H]6O[C@H](C)[C@H](O)[C@H](O[C@@H]7OC[C@@H](O)[C@H](O)[C@H]7O)[C@H]6O[C@@H]6O[C@@H](C)[C@H](O)[C@@H](O)[C@H]6O)[C@]5(C)[C@H]4CC[C@]3(C)[C@H]1[C@@H]2C [Ophiopogonin D'],229E Inhibition rate,"229E Inhibition rate, 24 h",6.6%
C[C@@H]1CC[C@@]2(OC1)O[C@H]1C[C@H]3[C@@H]4CC=C5C[C@@H](O)C[C@@H](O[C@@H]6O[C@H](C)[C@H](O)[C@H](O[C@@H]7OC[C@@H](O)[C@H](O)[C@H]7O)[C@H]6O[C@@H]6O[C@@H](C)[C@H](O)[C@@H](O)[C@H]6O)[C@]5(C)[C@H]4CC[C@]3(C)[C@H]1[C@@H]2C [Ophiopogonin D],229E Inhibition rate,"229E Inhibition rate, 24 h",50.3%
"C[C@@H]1CC[C@@]2(OC1)O[C@H]1C[C@H]3[C@@H]4CC=C5C[C@@H](O)C[C@@H](O[C@@H]6O[C@H](C)[C@H](O)[C@H](O[C@@H]7OC[C@@H](O)[C@H](O)[C@H]7O)[C@H]6O[C@@H]6O[C@H](CO)[C@@H](O)[C@H](O)[C@H]6O)[C@]5(C)[C@H]4CC[C@]3(C)[C@H]1[C@@H]2C [Saponin C, from Liriope muscari]",229E Inhibition rate,,0%
CCC(C)(O)C(=O)O (centres unmarked) [2-Hydroxy-2-methylbutanoic acid],229E Inhibition rate,,0%
C[C@@H]1O[C@@H](OC[C@H]2O[C@@H](Oc3c(-c4ccc(O)cc4)oc4cc(O[C@@H]5O[C@@H](C)[C@H](O)[C@@H](O)[C@H]5O)cc(O)c4c3=O)[C@H](O)[C@@H](O)[C@H]2O)[C@H](O)[C@H](O)[C@H]1O [Robinin],229E Inhibition rate,,8.6%
C[C@@H]1O[C@@H](OC[C@H]2O[C@@H](Oc3c(-c4ccc(OCCO)c(OCCO)c4)oc4cc(OCCO)cc(O)c4c3=O)[C@H](O)[C@@H](O)[C@@H]2O)[C@H](O)[C@H](O)[C@H]1O [Troxerutin],229E Inhibition rate,,50.2%
COc1cc(O)c2c(=O)c(O[C@@H]3O[C@H](CO[C@@H]4O[C@@H](C)[C@H](O)[C@@H](O)[C@H]4O)[C@@H](O)[C@H](O)[C@H]3O)c(-c3ccc(OC)c(O)c3)oc2c1 [Ombuoside],229E Inhibition rate,,41.9%
O=C1CCNC(=O)N1 [Dihydrouracil],229E Inhibition rate,,0%
COc1c(O)cc2oc3cc4c(c(O)c3c(=O)c2c1CC=C(C)C)CCC(C)(C)O4 [3-Isomangostin],229E Inhibition rate,,11.6%
N[C@H](CS)C(=O)O [D-Cysteine],229E Inhibition rate,,6.6%
O=C[C@H](O)[C@@H](O)[C@H](O)[C@H](O)C(=O)O [D-Glucuronic acid],229E Inhibition rate,,57.5%
O=C[C@H](O)[C@@H](O)[C@@H](O)[C@H](O)C(=O)O [D-Galacturonic acid (hydrate)],229E Inhibition rate,,6.7%
O=C(O)[C@@H](O)[C@H](O)[C@H](O)[C@@H](O)C(=O)O [Mucic acid],229E Inhibition rate,,0%
CC(C)=CCc1c(O)cc2c(c1O)C(=O)C[C@@H](c1ccc(O)cc1)O2 [(2S)-6-Prenylnaringenin],229E Inhibition rate,,22.5%
CC[C@]12C=CCN3CC[C@]4(C(=C(C(=O)OC)C1)Nc1ccccc14)[C@@H]32 [Tabersonine],229E Inhibition rate,,0%
O=C(O)CCC(=O)OC[C@@H](NC(=O)C(Cl)Cl)[C@H](O)c1ccc([N+](=O)[O-])cc1 [Chloramphenicol succinate (sodium)],229E Inhibition rate,,54%
